# Rows were chosen to be rich in hits. Some 2.2% of all compounds tested hit in one or more screens of this group.
# LGR2 inh – inhibitors of bursicon-induced Drosophila LGR2 receptor cAMP signaling; 380,000 compounds, 0.35% hits; HEK293 LGR2, CRE-luciferase, bursicon-stimulated, 4 h; inhibition, % at 9.99 µM;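 active means drop in luminescence signal, shown as inhibition above about 50% in the replicate tests, limit read from the data, passing the limit was not always enough; inconclusive means probably only some replicates passing the limit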;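 further: agonist challenge used bursicon conditioned medium at about half maximal strength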
# MITF TRPM1 inh – inhibitors of MITF-driven TRPM1 promoter in melanoma cells; inhibition, % at 12.5 µM; AID 488899; 330,000 compounds, 0.83% hits; SK-MEL-5 TRPM1 promoter luciferase, 24 h;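 active means mean inhibition across replicates of 60% or more, whatever share of single replicates reaches that level; inconclusive means some that reach 60%, reason not given; inactive means mean inhibition across replicates below 60%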
# EBV LMP1 NFkB – Epstein-Barr LMP1 NF-kappaB reporter inhibition; inhibition, % at 12.5 µM; 350,000 compounds, 0.69% hits; LMP1-induced NF-kappaB luciferase reporter cells, luminescence; AID 504558; in the data active means inhibition above about 41%; inconclusive means no clear call, values can overlap the other calls;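 further: 0% = neutral control wells and 100% = reference inhibitor control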
# EWS-Fli block – EWS/Fli transcriptional activity inhibition. A673 NR0B1-luciferase reporter, viability-normalised. inhibition, % at 12.6 µM. 350,000 compounds, 0.67% hits;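 active means mean inhibition of at least 50% after viability correction, with every replicate also passing that limit; inconclusive means mean reaches 50% but only one of two replicates passes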;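 further: firefly luciferase signal divided by Alamar Blue viability fluorescence both relative to DMSO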
# PGC1a acetyl inh – PGC1a acetylation modulation, inhibitor mode; 350,000 compounds, 0.17% hits; U2OS PGC1a acetylation, AlphaScreen anti-acetyl-lysine; with virally co-expressed GCN5 acetyltransferase; inhibition, % at 15.6 µM;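 active means every replicate shows inhibition of at least 40%; inconclusive means mean inhibition at least 40% but some replicate below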;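 further: 0% = neutral control wells and 100% = positive control wells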
# PAX8 inh HTS – PAX8 transcriptional activity inhibition; 360,000 compounds, 1.2% hits; RMG-I TPO-luciferase reporter, SteadyGlo, 24 h; AID 652154; inhibition, % at 12.6 µM;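 active means mean replicate inhibition at least 60% with every replicate also reaching 60%; inconclusive means only one of the two criteria is met; inactive means mean below 60% and not all replicates reaching 60%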;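 further: luciferase light reporting Pax8 driven TPO promoter activity; plate controls were median of neutral control wells for no effect and mitoxantrone controls for full effect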
# The depositor's hits bear a star; ? = inconclusive; . = no result shown.
SMILES,LGR2 inh,MITF TRPM1 inh,EBV LMP1 NFkB,EWS-Fli block,PGC1a acetyl inh,PAX8 inh HTS
c1ccc(Nc2nc(NCc3ccco3)c3ccccc3n2)cc1,6,5,-14,9,12,67*
COc1ccc(S(=O)(=O)Nc2ccc3c(c2)CC(=O)N([C@H](C)CO)C[C@@H](C)[C@@H](CN(C)S(=O)(=O)c2cccs2)O3)cc1,9,.,.,10,-19,-25
COc1ccc(NC(=O)Nc2ccc3c(c2)CC(=O)N([C@@H](C)CO)C[C@H](C)[C@@H](CN(C)Cc2ccc(C(F)(F)F)cc2)O3)cc1,-10,.,.,15,-6,70*
COc1ccc(C(=O)c2ccc(Cl)c([N+](=O)[O-])c2)cc1,6,64*,4,48,.,108*
C[C@@H]1CCCCO[C@@H](CN(C)CC2CCCCC2)[C@H](C)CN([C@H](C)CO)C(=O)c2cc(NS(=O)(=O)c3ccccc3)ccc2O1,-2,.,.,8,-12,23
C[C@H](CO)N1C[C@H](C)[C@H](CN(C)Cc2ccc3c(c2)OCO3)Oc2ccc(NC(=O)Nc3cccc4ccccc34)cc2C1=O,-23,.,.,3,-2,94*
COc1ccc(CNC(=O)C2CCN(S(=O)(=O)N3CCCCC3)CC2)cc1,11,-6,4,.,-12,1
CO[C@@H]1CN(C)C(=O)c2cc(NC(=O)Nc3c(C)noc3C)ccc2OC[C@@H](C)N(C(=O)Nc2cccc(Cl)c2)C[C@H]1C,-19,.,.,-9,.,9
S=C(NC1CC1)NC1CCCc2ccccc21 (centres undefined),15,10,-1,-26,.,-8
CCN(CC)c1ccc(/C=N/Nc2nc(C)cc(=O)[nH]2)c(O)c1,15,44,61*,19,.,75*
NC(=O)c1ccccc1NC(=O)c1ccccc1Cl,-16,3,0,-4,2,-10
COc1ccc(CN(C)C[C@@H]2Oc3ccc(NS(=O)(=O)c4ccc(C)cc4)cc3C(=O)N([C@H](C)CO)C[C@@H]2C)cc1,3,.,.,0,-8,-3
Cc1ccc(SCc2[nH]nc3c2C(c2ccco2)C(C#N)=C(N)O3)cc1 (centres undefined),.,0,13,.,-7,.
COc1cccc(C(=O)Oc2c(CN3CCOCC3)cc(Cl)c3cccnc23)c1,.,67*,7,.,.,.
Cc1noc(C)c1NC(=O)N(C)C[C@H]1Oc2ccc(NC(=O)Nc3cccc4ccccc34)cc2CC(=O)N([C@@H](C)CO)C[C@@H]1C,9,.,.,-1,-8,21
Cc1cccc(C)c1N1C(=O)CCC(C)(C)C1=O,3,-4,50*,-2,.,-5
Oc1ccc(N=Nc2ccccc2C(F)(F)F)c2cccnc12,46,73*,72*,3,19,92*
CCOC(=O)c1c2c(n(Cc3ccccc3)c1C)C(=O)C(=O)c1ccccc1-2,104*,.,14,69*,.,125*
COC(=O)C1=CN(c2ccc(OC)cc2OC)C(N)=C(C#N)C1c1cccc([N+](=O)[O-])c1 (centres undefined),-12,.,.,57*,.,28
O=C(Cc1ccccn1)N[C@@H]1CC[C@@H](CCn2cc(-c3ccc(F)cc3)nn2)O[C@H]1CO,2,.,.,.,0,4
CCCC(=O)Nc1ccc2c(c1)C(=O)N(C)C[C@@H](OC)[C@@H](C)CN(Cc1ccccn1)[C@@H](C)CO2,-9,.,.,3,-2,4
COc1ccc2c3c(n(C)c2c1)[C@@H](CO)N(C(=O)CC1CC1)CC31CN(C(=O)C2CCC2)C1,-31,.,.,-4,.,1
COc1ccc(/C=N/Nc2cc(C)nc3ccc(Br)cc23)cc1,93*,99*,-26,48,.,95*
Cn1c(=NC(=O)CCl)sc2ccccc21,2,25,-17,74*,3,.
O=C(Nc1ccc(F)cc1)N1C[C@H]2[C@@H](c3ccccc31)[C@H](CO)N2C(=O)c1cccnc1,-4,.,.,-6,0,-5
COc1ccc(NC(=O)Nc2ccc3c(c2)CC(=O)N([C@@H](C)CO)C[C@@H](C)[C@@H](CN(C)C(=O)Nc2ccc(OC)cc2)O3)cc1,-6,.,.,-2,3,.
Cc1cc(C(=O)N/N=C/c2sc(N3CCOCC3)nc2-c2ccccc2)c(C)o1,-5,13,41*,4,-3,20
Oc1ccc(C=Nc2ccc(N3CCOCC3)cc2)c(O)c1,.,20,-9,.,64*,-16

# Screens deposited in PubChem BioAssay by Broad Institute.
